Assay outcomes deposited in PubChem by National Center for Advancing Translational Sciences (NCATS).
Hits are enriched below; roughly 6% of the tested compounds scored in any of these assays.
D1 PAM = Potentiators of Human D1 Dopamine Receptor: qHTS; D(1A) dopamine receptor (Homo sapiens), P21728; HEK293 TREx D1 cells, calcium flux, dopamine EC20 potentiation; potentiation, % at 10 µM; hit rate 0.036% among 360,000; AID 504651, 2011; in the data active = potentiation above about 30%; also: 0% is about no effect
DRD3 agonist = qHTS of D3 Dopamine Receptor Agonist: qHTS | D3R DiscoveRx beta-arrestin cells, luminescence, 90 min | hit rate 0.58% among 410,000 | D(3) dopamine receptor (Homo sapiens), P35462 | max activation, %; in the data active = max activation above about 30%; also: 0% is about no effect
Target sequence (P35462 whole entry, looked up): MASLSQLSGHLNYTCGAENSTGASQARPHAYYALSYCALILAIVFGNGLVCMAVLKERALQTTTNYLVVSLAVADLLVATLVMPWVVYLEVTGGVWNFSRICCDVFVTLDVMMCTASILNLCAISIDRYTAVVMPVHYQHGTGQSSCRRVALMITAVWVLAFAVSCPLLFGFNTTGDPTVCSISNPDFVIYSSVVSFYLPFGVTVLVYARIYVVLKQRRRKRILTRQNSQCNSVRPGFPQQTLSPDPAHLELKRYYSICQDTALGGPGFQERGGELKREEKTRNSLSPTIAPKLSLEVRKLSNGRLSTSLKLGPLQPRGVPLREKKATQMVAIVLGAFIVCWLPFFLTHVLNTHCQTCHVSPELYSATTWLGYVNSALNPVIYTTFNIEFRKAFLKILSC
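Cells at 1500/well, incubated overnight, then treated with pinned compounds (dopamine as control) for 90 min at 37 degrees C. DiscoveRx reagent added for 30 - 60 minutes at room temperature; luminescence read.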
D1 ag = Allosteric Agonists of the Human D1 Dopamine Receptor: qHTS | D(1A) dopamine receptor (Homo sapiens), P21728 | hit rate 1% among 360,000 | AID 504660, 2011 | HEK293 T-REx D1 cells, calcium flux, agonist mode | activation, % at 2 µM; in the data active = activation above about 30%; also: 0% is about no effect
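Tetracycline-induced HEK293 TREx D1 cells, force-coupled to calcium signalling, were dye-loaded with a no-wash calcium kit. Compound was pin-added after a 10 s baseline. Fluorescence was read kinetically at 1 cycle/s for 180 s, with calcium rises flagged as agonism.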
D3 antag = qHTS of D3 Dopamine Receptor Antagonist: qHTS; max response, negative = inhibition, %; D3R cells, DiscoveRx beta-arrestin luminescence, antagonist mode; stronger effect = lower value; hit rate 2.5% among 360,000; in the data active = max response below about -50%; inconclusive = no clear call, values can overlap the other calls; also: % is scaled to controls: 0 for no effect and ±100 for the full control effect
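Cells expressing the human receptor were seeded at 1500 cells/well, incubated overnight at 37 degrees C in 5% CO2, then exposed to library compounds with dopamine controls for 90 minutes at 37 degrees C before luminescent detection.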
D1 antag = Antagonist of Human D 1 Dopamine Receptor: qHTS; activity change, negative = inhibition, % at 10 µM; D(1A) dopamine receptor (Homo sapiens), P21728; AID 504652, 2011; HEK293 TREx D1 cells, calcium flux, dopamine EC80; stronger effect = lower value; hit rate 3.2% among 360,000; in the data active = activity change below about -30%; also: % is scaled to controls: 0 for no effect and ±100 for the full control effect
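Kinetic fluorescence of a calcium dye serves as the read-out. D1-expressing Hek293 Trex cells, induced overnight at 30 C, are exposed to compound for 180 s before an EC80 dopamine addition, then read 180 s further.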
* marks the source's active call; other numbers are inactive results; ? = inconclusive; · = no result given; ! = a repeat was not active.

SMILES	D1 PAM	DRD3 agonist	D1 ag	D3 antag	D1 antag
O=C(CCCC(=O)OCC(=O)c1cccs1)Nc1ccc(Oc2ccccc2)cc1	-8	2	19	-3	-42*
O=C(NCCCSc1ccccc1)c1cnc(Cl)c(Cl)c1	-7	0	12	9	-30*
CCOc1ccc(NC(=O)CSC(N)=O)cc1	0	-5	1	-72*	7
COc1ccc(/C=C/C(=O)OCC(=O)Nc2ccc3[nH]c(=O)[nH]c3c2)cc1OC	-11	4	2	34	-32*
CC(=O)Nc1ccc(OCC(O)CN2CCN(c3cccc(Cl)c3)CC2)cc1 (stereo not drawn)	-4	34*	10	-18	-14
COc1ccc(CCC(=O)Nc2ccc(OC)c(S(=O)(=O)N3CCCCC3)c2)cc1OC	-5	0	-1	11	3
Cc1ccc(NC(=O)C2CC(=O)N/C(=N/N=C/c3ccco3)S2)cc1C (stereo not drawn)	-4	5	3	-1	-83*
CCOC(=O)C1(C)CCCN(C(=O)Cc2ccc3ccccc3c2)C1 (stereo not drawn)	·	-7	·	0	·
COc1ccc(Br)cc1-c1nc(CCl)cs1	2	0	1	7	0
CCN1CCN(S(=O)(=O)c2ccc(Cl)c(C(=O)Nc3cc(Cl)ccc3N3CCOCC3)c2)CC1	-8	0	5	-15	-40*
Cc1cnc(C(=O)OCC(=O)c2ccc(C3CCCCC3)cc2)cn1	-2	2	7	-1	-31*
O=C(NC(C(=O)c1ccccc1)N1CCOCC1)c1ccccc1 (stereo not drawn)	0	-1	2	-3	-23
Cc1cc2c(Nc3ccccc3)ncnc2s1	-3	-19	0	-61*	1
COC(=O)[C@@H](N)Cc1ccc(O)c(O)c1	-6	16	-2	0	-53*
O=C(NCCc1cccs1)c1ccc(Cn2c(SCc3ccc(F)cc3)nc3cccnc32)cc1	-4	1	4	·	-15
Cc1ccc(C(=O)C(C)Oc2cccc(NC(=O)c3ccco3)c2)cc1 (stereo not drawn)	-3	0	42*	6	-2
CC1(C)O[C@@H]2[C@H](O1)[C@@H](COS(=O)(=O)O)O[C@H]2n1cnc2c(N)ncnc21	-4	·	3	·	-31*
CCCCCCCCCCCC(=O)OC[C@@H](O)C1OC[C@H](O)[C@H]1O (stereo partly drawn)	·	2	·	·	·
O=[N+]([O-])c1cccc(Cl)c1NCCNS(=O)(=O)c1ccc(Cl)cc1	-11	8	1	2	2
CCOC(=O)[C@]12CCCC=C1N(Cc1ccco1)C(=O)[C@H](CC(=O)NCCCCc1ccccc1)C2	·	-6	·	-23	·
COc1cccc(NC(=O)[C@H](Cc2ccccc2)NC(=O)[C@@H]2Cc3ccccc3CN2)c1	13	-5	27	-1	20
COc1cccc(N2[C@@H](CC(=O)O)c3ccccc3S2(=O)=O)c1	·	9	·	10	·
O=C(Nc1ccc([N+](=O)[O-])cc1)Nc1ccc(Cl)cc1F	-11	-5	29	-17	-19
NNC(=O)c1ccc(N2CCc3ccccc32)c([N+](=O)[O-])c1	-2	-3	1	-5	-33*
CC(C)(C)c1ccc(C(=O)N2CCC2(C)C(=O)Nc2cccc3ncccc23)cc1 (stereo not drawn)	·	84*	·	-17	·
CC(C)Oc1ccc(C(=O)Nc2nnc3n2CCS3)cc1	-5	-2	1	·	6
COc1ccccc1NC(=O)C1=C(C)Nc2nc(SCc3ccccc3Cl)nn2C1c1ccccn1 (stereo not drawn)	0	-23	-2	·	-7
CCCCCCCCCn1c2c(c(=N)c3c1CCC3)CCCC2	2	-3	85*	-24	8
Cc1ccccc1C(=O)NCCN1CCC(n2c(=O)[nH]c3ccccc32)CC1	·	-11	·	-109*	·
O=C(COc1ccc(/C=C2/NC(=O)NC2=O)cc1)Nc1ccc(F)cc1	-4	-7	5	1	-9
